# Several values for one entry are separate records, joined by “and”; a condition that tells them apart may be missing. Equal entries are not always repeated.
# Key:
# Assay in all cases: growth inhibition (% activity, log2 RLU normalised to DMSO / staurosporine); higher = more growth inhibition
# Conditions in all cases: 33 µM
# DIPGX29 = test system: DIPGX29 (H3.3 K27M diffuse intrinsic pontine glioma line)
# Summary of the method: (§1)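 Cells (pHGG lines and H9-derived neural stem cells) were plated on Geltrex-coated 384-well plates and exposed to approved drugs at a single final concentration of about 33 μM, in triplicate, for 7 days at 37 °C, 5% CO2. Log2-transformed CellTiter-Glo luminescence was normalised per plate to % activity between solvent and positive control wells, and the growth-inhibition value is the median over replicates.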
# DIPGX37 = test system: DIPGX37 (H3.3 K27M diffuse intrinsic pontine glioma line)
# Summary of the method: as §1
# DIPGX7 = test system: DIPGX7 (H3.3 K27M diffuse intrinsic pontine glioma line)
# Summary of the method: as §1
# DIPGX9 = test system: DIPGX9 (diffuse intrinsic pontine glioma line)
# Summary of the method: as §1
# HGGX39 = test system: HGGX39 (paediatric high-grade glioma line)
# Summary of the method: as §1
# HGGX6 = test system: HGGX6 (H3.3 G34R paediatric high-grade glioma line)
# Summary of the method: as §1
# HNSC = test system: HNSC
# Summary of the method: as §1
# SUDIPGIV = test system: SUDIPGIV (diffuse intrinsic pontine glioma line)
# Summary of the method: as §1
# SUDIPGVI = test system: SUDIPGVI (diffuse intrinsic pontine glioma line)
# Summary of the method: as §1
# SUDIPGXIII = test system: SUDIPGXIII (diffuse intrinsic pontine glioma line)
# Summary of the method: as §1
SMILES,growth inhibition (DIPGX29),growth inhibition (DIPGX37),growth inhibition (DIPGX7),growth inhibition (DIPGX9),growth inhibition (HGGX39),growth inhibition (HGGX6),growth inhibition (HNSC),growth inhibition (SUDIPGIV),growth inhibition (SUDIPGVI),growth inhibition (SUDIPGXIII)
O=NN(CCCl)C(=O)NC1CCCCC1,0.207%,0.604%,3.11%,1.74%,2.6%,0.392%,8.64%,0.873%,2.64%,0.32%
CC(C(=O)O)c1cccc(C(=O)c2ccccc2)c1 (stereo not given),-0.509%,-1.31%,-0.656%,-0.0225%,1.05%,0.639%,0.455%,-5.26%,1.35%,-0.582%
COC(=O)[C@@H]1CC2=CC(=O)CC[C@]2(C)[C@@]23O[C@@H]2C[C@@]2(C)[C@@H](CC[C@@]24CCC(=O)O4)[C@H]13,0.0665%,2.47%,-0.276%,0.756%,1.45%,1.56%,-0.69%,0.898%,1.05%,0.0503%
C=C1/C(=C\C=C2/CCC[C@]3(C)[C@@H]([C@H](C)CCCC(C)(C)O)CC[C@@H]23)C[C@@H](O)C[C@@H]1O,2.73%,4.49%,6.36%,1.22%,5.14%,4.52%,2.64%,9.51%,2.83%,-1.15%
COc1ccccc1OCC(O)CO (stereo not given),-3.06%,-1.42%,-2.23%,-0.66%,-1.85%,-0.626%,-6.5%,-1.52%,-1.52%,1.23%
CN(Cc1ccc(C(C)(C)C)cc1)Cc1cccc2ccccc12,1.43%,0.769%,0.907%,2.12%,3.22%,1.49%,0.815%,3.24%,3.2%,1.08%
CC1(C)S[C@@H]2[C@H](NC(=O)[C@H](N)c3ccc(O)cc3)C(=O)N2[C@H]1C(=O)O,-2.54% and 1.43%,-2.93% and 3.86%,-1.48% and 1.69%,0.486% and 1.84%,0.0264% and 2.87%,0.163% and 3.37%,-3.3% and 1.46%,-1.85% and 0.698%,-2.12% and 2.79%,7.41% and 0.66%
NC(=O)c1ncn([C@@H]2O[C@H](CO)[C@@H](O)[C@H]2O)c1O,0.0608%,0.272%,-0.185%,-0.234%,1.1%,0.705%,1.34%,-0.809%,-1.05%,-0.893%
C[C@]12C=CC(=O)N[C@@H]1CC[C@@H]1[C@@H]2CC[C@]2(C)[C@@H](C(=O)Nc3cc(C(F)(F)F)ccc3C(F)(F)F)CC[C@@H]12,-0.354%,-0.558%,-0.437%,0.309%,0.618%,1.03%,-1.51%,-0.237%,-0.00919%,-0.463%
CN(C/C=C/C#CC(C)(C)C)Cc1cccc2ccccc12,-0.633% and -1.72%,-0.939% and -0.818%,-1.38% and -1.19%,0.275% and -0.829%,1.78% and -1.01%,0.104% and -1.17%,-0.321% and -4.36%,-0.307% and 0.598%,1.93% and -1.67%,-1.07% and -1.51%
O=C(CCNNC(=O)c1ccncc1)NCc1ccccc1,-2.81%,1.16%,-0.869%,-2.76%,-1.32%,-1.96%,2.79%,-2.06%,-1.86%,0.338%
CC(=O)Oc1ccccc1C(=O)O,0.978%,2.47%,1.52%,1.57%,2.08%,4%,0.311%,-1.34%,2.68%,-16%
NC[C@H]1CC[C@H](C(=O)O)CC1,-0.318%,1.11%,0.868%,1.09%,2.3%,0.25%,-0.348%,-1.18%,0.626%,-0.00541%
O=P(O)(O)C(O)(Cc1cccnc1)P(=O)(O)O,0.184% and -0.127%,-0.218% and -0.408%,2.03% and 0.167%,0.335% and 1.09%,3.43% and 1.8%,2.06% and -1.19%,2.32% and -0.808%,-0.292% and 0.354%,-0.685% and 2.28%,-0.822% and -0.975%
CC(C)c1nc(CN(C)C(=O)N[C@@H](CCN2CCOCC2)C(=O)N[C@H](CC[C@H](Cc2ccccc2)NC(=O)OCc2cncs2)Cc2ccccc2)cs1,3.78%,0.997%,0.492%,2.24%,2.07%,1.63%,1.95%,-0.101%,3.61%,-0.613%
CCC[S+]([O-])c1ccc2[nH]c(NC(=O)OC)nc2c1 (stereo not given),3.39%,3.5%,1.48%,2.55%,0.691%,2.32%,3.73%,2.81%,-0.51%,2.63%
CC1(C)O[C@@H]2C[C@H]3[C@@H]4CCC5=CC(=O)C=C[C@]5(C)[C@@]4(F)[C@@H](O)C[C@]3(C)[C@]2(C(=O)CO)O1,1.92%,0.771%,-0.242%,4.15%,2.88%,0.928%,-2.22%,-0.618%,1.71%,0.942%
CCCCCCCCCCCCCCCCO,-0.933%,2.94%,1.65%,1.02%,2.94%,-1.64%,11.6%,2.42%,0.249%,1.46%
CCC(C)(C)c1ccc(CC(C)CN2C[C@@H](C)O[C@@H](C)C2)cc1 (stereo not given in full),9.06%,6.3%,36.9%,0.0137%,15.3%,11.1%,8.57%,11.7%,-11.5%,-7.54%

SMILES,growth inhibition (DIPGX29),growth inhibition (DIPGX37),growth inhibition (DIPGX7),growth inhibition (DIPGX9),growth inhibition (HGGX39),growth inhibition (HGGX6),growth inhibition (HNSC),growth inhibition (SUDIPGIV),growth inhibition (SUDIPGVI),growth inhibition (SUDIPGXIII)
O=C1C(=O)c2ccccc2C(O)=C1C1CCC(c2ccc(Cl)cc2)CC1 (stereo not given),1.86%,-1.09%,2.26%,2%,1.71%,0.641%,2.01%,3.44%,2.48%,1.82%
Cc1nc2n(c(=O)c1CCN1CCC(c3noc4cc(F)ccc34)CC1)CCCC2O (stereo not given),-0.21%,-0.0675%,0.542%,0.251%,1.52%,-1.12%,23.4%,2.36%,-0.7%,-0.0722%
CN1C[C@@H]2C[C@H]1CN2c1cc2c(cc1F)c(=O)c(C(=O)O)cn2C1CC1,2.67%,1.22%,2.59%,1.98%,6.03%,1.06%,7.67%,4.42%,3.33%,4.88%
CN1CC(=O)N2[C@H](c3ccc4c(c3)OCO4)c3[nH]c4ccccc4c3C[C@@H]2C1=O,-0.154%,2.3%,0.64%,0.257%,2.46%,0.71%,-0.244%,0.899%,-1.44%,2.73%
CCCCc1oc2ccc(NS(C)(=O)=O)cc2c1C(=O)c1ccc(OCCCN(CCCC)CCCC)cc1,58.9%,57.4%,57%,57.4%,56.2%,60.2%,55.5%,57.7%,59.4%,24.1%
C[C@]12CC[C@@H]3c4ccc(O)cc4CC[C@H]3[C@@H]1CCC2=O,0.142%,1.98%,2.55%,1.67%,3.84%,0.36%,1.29%,1.87%,0.844%,-0.509%
CC(C)c1nc(CN(C)C(=O)N[C@H](C(=O)N[C@@H](Cc2ccccc2)C[C@H](O)[C@H](Cc2ccccc2)NC(=O)OCc2cncs2)C(C)C)cs1,1.73%,2.67%,2.88%,1.93%,5.32%,2.08%,5.1%,-1.31%,-0.349%,-0.136%
O=c1oc2cc(O)ccc2s1,1.14%,3.19%,6.79%,1.73%,8.04%,3.75%,2.15%,1.11%,5.42%,28.9%
NCCc1c[nH]cn1,-0.622%,0.871%,-1.55%,0.0733%,1.84%,3.55%,-2.23%,0.269%,-0.51%,22.9%
CC(=O)OCC(=O)[C@@]12N=C(C)O[C@@H]1C[C@H]1[C@@H]3CCC4=CC(=O)C=C[C@]4(C)[C@H]3[C@@H](O)C[C@@]12C,2.06%,0.767%,0.297%,4.71%,3.17%,0.221%,1.26%,-3.7%,-1.31%,-1.39%
CN[C@H]1CC[C@@H](c2ccc(Cl)c(Cl)c2)c2ccccc21,13.3%,6.8%,6.25%,4.32%,7.5%,7.73%,55%,3.54%,6.72%,1.68%
CC(C)C[C@H](NC(=O)[C@H](Cc1ccccc1)NC(=O)c1cnccn1)B(O)O,53.3%,60.7%,60%,59.1%,58.5%,60.1%,64.2%,59.3%,56.3%,69.9%
Nc1nc2ccc(OC(F)(F)F)cc2s1,2.99%,4.46%,3.41%,4.59%,2.04%,2.46%,4.46%,-0.776%,2.57%,1.66%
Nc1nc2c(ncn2COCCO)c(=O)[nH]1,-1.73%,1.12%,1.01%,0.254%,1.26%,-2.13%,5.44%,-0.972%,-0.331%,0.201%
CCC(=O)O[C@@H](O[P@](=O)(CCCCc1ccccc1)CC(=O)N1C[C@H](C2CCCCC2)C[C@H]1C(=O)O)C(C)C,1.88%,3.74%,2.4%,1.15%,2.87%,2.08%,2.72%,1.26%,3.21%,-1.04%
CN1C2CCCC1CC(NC(=O)c1nn(C)c3ccccc13)C2 (stereo not given),1.3%,-1.75%,0.448%,1.03%,1.66%,1.21%,1.6%,0.0415%,1.95%,0.965%
Oc1cc(O)c(Cl)cn1,-1.47%,-1.68%,-1.58%,-0.302%,-2.27%,0.219%,-3.27%,-2.24%,-1.42%,0.7%
CC[C@H]1OC(=O)C[C@@H](O)[C@H](C)[C@@H](O[C@@H]2O[C@H](C)[C@@H](O)[C@H](N(C)C)[C@H]2O)[C@@H](CCN2C[C@H](C)C[C@H](C)C2)C[C@@H](C)C(=O)/C=C/C(C)=C/[C@@H]1CO[C@@H]1O[C@H](C)[C@@H](O)[C@@H](OC)[C@H]1OC,-3.18%,-1.96%,-0.192%,-2.36%,-3.76%,-3.98%,3.6%,-3.04%,-5.87%,1.2%
CCCc1nc2c(C)cc(-c3nc4ccccc4n3C)cc2n1Cc1ccc(-c2ccccc2C(=O)O)cc1,-1.54%,-0.467%,-0.895%,-0.132%,-1.04%,-1.06%,-0.614%,-2.37%,0.572%,-1.14%

# — the supplement of paper PMC8253809
